Test results as given in PubChem BioAssay (NCI).
About 83,000 compounds went through this panel and 20% of them were active in at least one assay; those are over-represented in the sample as a whole.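 Growth was measured after 48 h exposure to one concentration of compound in 96-well plates. Values under 10 count as active.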 A number with no mark means an inactive call. Calls of active or inactive are those of the source.

These compounds were tested on HT29 colon (assay: NCI-60 one-dose screen, 48 h (100 = growth as untreated, 0 = no growth, -100 = all killed)). Conditions: 10 µM unless noted.

SMILES | growth
Fc1ccc(Nc2nc3nonc3nc2Nc2ccc(F)cc2)cc1 | 2.83% (active)
COc1cc(C2CC(c3ccc(Nc4nc(Nc5ccc(F)cc5)nc(Nc5ccc(Cl)cc5)n4)cc3)=NN2C(C)=O)cc(OC)c1OC (stereo unspecified) | 46.3%
c1ccc2[nH]c(SSc3nc4ncncc4[nH]3)nc2c1 | 29.5%
COc1cccc(CCC2CCCN(c3cc(C)nc(N)n3)C2)c1 (stereo unspecified) | 4.64% (active)
COc1cc(C2C=C(c3cccc(NC(C)=O)c3)Nc3ncnn32)cc(OC)c1OC (stereo unspecified) | 10.9%
Cc1c(C(=O)O)nnn1-c1nccs1 | 89.7%
CC(C)c1ccc(C(=O)OC(=O)c2ccc(C(C)C)cc2)cc1 | 112%
c1ccc(-c2oc3ccccc3c2-c2ccccc2)cc1 | 99%
C=CC(=O)Nc1cccc(C)c1Nc1cc(-c2cccnc2Cc2c(C)c(OC)cc(OC)c2C)ncn1 | 5.04% (active)
Clc1ccc2[nH]c3c(NCCCN4CCOCC4)ncnc3c2c1 | 18.6%
CCCCCCCC/C=C\CCCCCCCC(=O)Oc1cccc2cccnc12 | 137%
CCN(CC)CCCNC(=O)c1ccc(N)cc1O | 103%
CC(C)n1nc(C#Cc2cccc(O)c2)c2c(N)ncnc21 | -17.7% (active)
CSc1ccc(Cl)c(C(=O)Nc2sccc2C(N)=O)c1 | 118%
COc1ccc(NC(=O)c2cccc(-c3cc(=O)c4c(O)c(OC)c(OC)cc4o3)c2)cc1 | 87.7%
CC(C)OCCCNCC(=O)Nc1ccc(S(=O)(=O)c2ccc(NC(=O)CNCCCOC(C)C)cc2)cc1 | 27.4%
